PubChem BioAssay AID1159580 (chemical genetic matrix, 2015)
Screen size: about 5,500 compounds; about 2,000 (36%) were called active. Not shown: some 18% with an inconclusive outcome. Cut-off read from the data, not from the text of the source: active = normalized growth mostly below about 0.91 (no sharp cut-off); inconclusive = no clear call, values can overlap the other calls; inactive = mostly above about 0.92. Some of the results follow.

Assay: chemical genetic growth profiling, strain panel (AID 1159580);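 note: tested at 20 µM; growth read once vehicle control cultures reached saturation at 30 °C; 1 = growth at the plate median or of vehicle wells; lower values mean less growth of the strain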
Conditions: growth OD

Measured: normalized growth

COc1ccc(-c2oc3c(CC=C(C)C)c(O[C@@H]4O[C@H](CO)[C@@H](O)[C@H](O)[C@H]4O)cc(O)c3c(=O)c2O[C@@H]2O[C@@H](C)[C@H](O)[C@@H](O)[C@H]2O)cc1
inactive: S. cerevisiae deletion strains, locus YJR066W, strain TOR1, stronger effect = lower value 0.949 | S. cerevisiae deletion strains, locus YKL009W, strain mrt4, stronger effect = lower value 0.963 | S. cerevisiae deletion strains, locus YKL068W, stronger effect = lower value 0.986 | S. cerevisiae deletion strains, locus YKL085W, strain MDH1 (second series), stronger effect = lower value 0.975 | S. cerevisiae deletion strains, locus YKL085W, strain MDH1, stronger effect = lower value 0.975 | S. cerevisiae deletion strains, locus YKL160W, strain elf1, stronger effect = lower value 1 | S. cerevisiae deletion strains, locus YKL190W, strain CNB1, stronger effect = lower value 1.02 | S. cerevisiae deletion strains, locus YKR001C, strain vps1, stronger effect = lower value 0.993 | S. cerevisiae deletion strains, locus YKR026C, strain gcn3, stronger effect = lower value 1.04 | S. cerevisiae deletion strains, locus YKR091W, strain srl3, stronger effect = lower value 1.03 | S. cerevisiae deletion strains, locus YLL001W, strain dnm1, stronger effect = lower value 1.01 | S. cerevisiae deletion strains, locus YLL026W, stronger effect = lower value 1.04 | S. cerevisiae deletion strains, locus YLL041C, strain sdh2, stronger effect = lower value 1.04 | S. cerevisiae deletion strains, locus YLR027C, strain aat2, stronger effect = lower value 1.03 | S. cerevisiae deletion strains, locus YLR039C, strain RIC1, stronger effect = lower value 1.01 | S. cerevisiae deletion strains, locus YLR058C, strain SHM2, stronger effect = lower value 0.988 | S. cerevisiae deletion strains, locus YLR102C, strain apc9, stronger effect = lower value 0.974 | S. cerevisiae deletion strains, locus YLR113W, strain HOG1, stronger effect = lower value 1.04 | S. cerevisiae deletion strains, locus YLR221C, strain rsa3, stronger effect = lower value 1.04 | S. cerevisiae deletion strains, locus YLR258W, strain gsy2, stronger effect = lower value 1.01 | S. cerevisiae deletion strains, locus YLR262C, strain YPT6 (second series), stronger effect = lower value 1.05 | S. cerevisiae deletion strains, locus YLR262C, strain YPT6, stronger effect = lower value 0.971 | S. cerevisiae deletion strains, locus YLR268W, strain sec22, stronger effect = lower value 0.969 | S. cerevisiae deletion strains, locus YLR320W, strain mms22, stronger effect = lower value 1.04 | S. cerevisiae deletion strains, locus YLR330W, strain CHS5, stronger effect = lower value 1.01 | S. cerevisiae deletion strains, locus YLR342W, strain FKS1 (second series), stronger effect = lower value 1.06 | S. cerevisiae deletion strains, locus YLR342W, strain FKS1, stronger effect = lower value 1.04 | S. cerevisiae deletion strains, locus YLR357W, strain rsc2, stronger effect = lower value 1.02 | S. cerevisiae deletion strains, locus YLR370C, strain arc18, stronger effect = lower value 1.02 | S. cerevisiae deletion strains, locus YLR371W, strain rom2, stronger effect = lower value 0.965 | S. cerevisiae deletion strains, locus YLR384C, strain iki3, stronger effect = lower value 1.01 | S. cerevisiae deletion strains, locus YLR418C, strain cdc73, stronger effect = lower value 0.998 | S. cerevisiae deletion strains, locus YML016C, strain PPZ1, stronger effect = lower value 1 | S. cerevisiae deletion strains, locus YML032C, strain rad52, stronger effect = lower value 1 | S. cerevisiae deletion strains, locus YML120C, strain ndi1, stronger effect = lower value 1.02 | S. cerevisiae deletion strains, locus YML124C, strain tub3, stronger effect = lower value 0.975 | S. cerevisiae deletion strains, locus YMR058W, strain fet3, stronger effect = lower value 1.04 | S. cerevisiae deletion strains, locus YMR078C, strain ctf18, stronger effect = lower value 0.977 | S. cerevisiae deletion strains, locus YMR125W, strain sto1, stronger effect = lower value 1.04 | S. cerevisiae deletion strains, locus YMR129W, stronger effect = lower value 1.04 | S. cerevisiae deletion strains, locus YMR205C, strain PFK2, stronger effect = lower value 1.04 | S. cerevisiae deletion strains, locus YMR223W, strain ubp8, stronger effect = lower value 0.979 | S. cerevisiae deletion strains, locus YMR231W, strain pep5, stronger effect = lower value 1 | S. cerevisiae deletion strains, locus YMR263W, strain SAP30, stronger effect = lower value 1 | S. cerevisiae deletion strains, locus YMR307W, strain GAS1, stronger effect = lower value 1.15 | S. cerevisiae deletion strains, locus YNL067W, strain RPL9B, stronger effect = lower value 0.963 | S. cerevisiae deletion strains, locus YNL071W, strain lat1, stronger effect = lower value 1.03 | S. cerevisiae deletion strains, locus YNL128W, strain TEP1, stronger effect = lower value 0.974 | S. cerevisiae deletion strains, locus YNL183C, strain NPR1, stronger effect = lower value 0.952 | S. cerevisiae deletion strains, locus YNL209W, strain ssb2, stronger effect = lower value 1.03 | S. cerevisiae deletion strains, locus YNL233W, strain BNI4, stronger effect = lower value 0.99 | S. cerevisiae deletion strains, locus YNL248C, strain rpa49, stronger effect = lower value 1.04 | S. cerevisiae deletion strains, locus YNL250W, strain rad50, stronger effect = lower value 0.93 | S. cerevisiae deletion strains, locus YNL271C, strain bni1, stronger effect = lower value 0.965 | S. cerevisiae deletion strains, locus YNL298W, strain CLA4, stronger effect = lower value 0.981 | S. cerevisiae deletion strains, locus YNL307C, strain MCK1, stronger effect = lower value 0.979 | S. cerevisiae deletion strains, locus YNL322C, strain KRE1 (second series), stronger effect = lower value 1.03 | S. cerevisiae deletion strains, locus YNR049C, strain mso1, stronger effect = lower value 1.03 | S. cerevisiae deletion strains, locus YNR052C, strain pop2, stronger effect = lower value 0.984 | S. cerevisiae deletion strains, locus YOL012C, strain htz1 0.851 | S. cerevisiae deletion strains, locus YOL147C, strain pex11, stronger effect = lower value 0.989 | S. cerevisiae deletion strains, locus YOR001W, strain rrp6, stronger effect = lower value 1.05 | S. cerevisiae deletion strains, locus YOR061W, strain CKA2, stronger effect = lower value 0.992 | S. cerevisiae deletion strains, locus YOR069W, strain VPS5, stronger effect = lower value 0.999 | S. cerevisiae deletion strains, locus YOR070C, strain gyp1, stronger effect = lower value 1.01 | S. cerevisiae deletion strains, locus YOR080W, strain dia2, stronger effect = lower value 1.04 | S. cerevisiae deletion strains, locus YOR083W, strain WHI5, stronger effect = lower value 0.988 | S. cerevisiae deletion strains, locus YOR106W, strain vam3, stronger effect = lower value 0.989 | S. cerevisiae deletion strains, locus YOR136W, strain idh2, stronger effect = lower value 0.985 | S. cerevisiae deletion strains, locus YOR144C, strain elg1, stronger effect = lower value 1 | S. cerevisiae deletion strains, locus YOR184W, strain ser1, stronger effect = lower value 0.984 | S. cerevisiae deletion strains, locus YOR231W, strain MKK1, stronger effect = lower value 1.02 | S. cerevisiae deletion strains, locus YOR265W, strain rbl2, stronger effect = lower value 1.02 | S. cerevisiae deletion strains, locus YOR270C, strain vph1, stronger effect = lower value 0.999 | S. cerevisiae deletion strains, locus YOR290C, strain snf2, stronger effect = lower value 0.981 | S. cerevisiae deletion strains, locus YOR316C, strain cot1, stronger effect = lower value 0.976 | S. cerevisiae deletion strains, locus YPL051W, strain arl3, stronger effect = lower value 1.02 | S. cerevisiae deletion strains, locus YPL055C, strain LGE1, stronger effect = lower value 1 | S. cerevisiae deletion strains, locus YPL078C, strain atp4, stronger effect = lower value 0.986 | S. cerevisiae deletion strains, locus YPL106C, strain sse1, stronger effect = lower value 1.04 | S. cerevisiae deletion strains, locus YPL240C, strain hsp82, stronger effect = lower value 1.02 | S. cerevisiae deletion strains, locus YPL241C, strain CIN2, stronger effect = lower value 0.99 | S. cerevisiae deletion strains, locus YPL256C, strain CLN2, stronger effect = lower value 1 | S. cerevisiae deletion strains, locus YPR119W, strain clb2, stronger effect = lower value 0.98 | S. cerevisiae deletion strains, locus YPR141C, strain kar3, stronger effect = lower value 0.968 | S. cerevisiae deletion strains, locus YPR163C, strain tif3, stronger effect = lower value 0.978 | S. cerevisiae deletion strains, locus YPR167C, strain met16, stronger effect = lower value 0.983 | S. cerevisiae deletion strains, strain wtn01, stronger effect = lower value 0.986 | S. cerevisiae strains, strain wild type, stronger effect = lower value 1.01
